KDM5B inhibitor: inhibitors of human KDM5B histone demethylase; Q9UGL1; KDM5B demethylase, FDH-coupled NADH fluorescence (FDH is formaldehyde dehydrogenase); Potency, µM (doses to about 57.7 µM), usual class: inhibitors; hit rate 2.6% among 220,000; AID 1347165; active means well fitted inhibition curve with a large enough effect; further: 0% is about no effect; nearly all actives have a fitted effect of over 70% in size
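Coupled FDH/NAD⁺ fluorescence readout. KDM5BΔAP 200 nM final; compound titration, 10 min RT preincubation; substrate mix 12.5 µM H3K4me3, 25 µM 2-OG, 50 µM Fe(II), 100 µM ascorbate, 0.25 mM NAD⁺, 0.25 U/mL FDH; ΔRFU over 30 min.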
* marks the source's active call; other numbers are inactive results; i = inactive. The full list was thinned out, with hits kept by preference. Potency means the concentration at half of the fitted maximal effect.

SMILES | KDM5B inhibitor
O[C@H]1[C@H](NCc2ccncc2)[C@H]2CO[C@H](O2)[C@@H]1N1CCOCC1 | i
CN1CCCC12Cc1ccccc1CN(C(=O)Cc1cccc(Cl)c1)C2 (configuration not stated) | i
Cc1ccccc1-c1ccc2n(c1=O)C[C@H]1C[C@@H]2CN(Cc2cccs2)C1 | 32µM*
CCOC(=O)C1=C(C)OC(N)=C(C(=O)OC)C12C(=O)Nc1cc(Br)ccc12 (configuration not stated) | i
CN(C1CCNCC1)C1CCOCC1 | i
CC[C@H]1CN2CC[C@H]1C[C@@H]2CNC(=O)NC(C)C | i
COc1ccc(OC)c(-c2cnc3[nH]cc(CC(=O)N4CCN(C)CC4)c3c2)c1 | i
CC[C@H]1CN2CC[C@H]1C[C@@H]2CNC(=O)c1ccc2ccccc2c1 | i
OC(CN(Cc1ccccc1)Cc1ccccc1)c1ccc2cc[nH]c2c1 (configuration not stated) | i
O=C(Cc1c[nH]c2ccccc12)N1CCN(Cc2ccccc2)CC1 | i
NCCc1noc(C2CC2)n1 | i
Cc1ccccc1-c1ccc2n(c1=O)C[C@H]1C[C@@H]2CN(S(=O)(=O)c2ccccc2C#N)C1 | i
COc1ccc(C(=O)N2[C@H]3CC[C@@H]2c2cnc(-c4ccc(F)cc4)nc2C3)cc1OC | i
COc1ccc(-c2cc([C@H]3CN4CC[C@H]3C[C@@H]4CNC(=O)C(C)(C)C)nc(C)n2)cc1OC | 32µM*
O=C(CN1CCCC1=O)NCc1ccc(F)c(Cl)c1 | i
O=C(O)C1=NOC2CN(CC3CCOCC3)CC12 (configuration not stated) | i
COc1ccc([N+](=O)[O-])c(N2CC3CCC(C2)N3CC(F)(F)F)n1 | i
O=C(Nc1ccc2n(c1=O)C[C@H]1C[C@@H]2CN(C(=O)NC2CCCCC2)C1)c1ccco1 | i
CC(C)NC(=O)N1CC[C@@H](CC(=O)O)[C@@H](CCN2C[C@@H]3C[C@H](C2)c2cccc(=O)n2C3)C1 | i
Cc1nn(C)c(C)c1C1SCC(=O)Nc2c1c(C)nn2-c1ccccc1 (configuration not stated) | i
COc1ccc(CNCCc2cccc(Cl)c2)cc1 | i
Cc1ccccc1OCC(=O)N1CCN(Cc2cc(=O)n3nc(-c4ccccc4C)sc3n2)CC1 | i
CC(C)Cn1nc(C(=O)NCC2(N3CCOCC3)CCCCC2)c2ccccc2c1=O | i
O=C(c1ccccc1)N1C[C@@H]2C[C@H](C1)c1ccc(-c3cccc(C(F)(F)F)c3)c(=O)n1C2 | 25µM*
CCCS(=O)(=O)Nc1ccc(=O)n2c1[C@@H]1C[C@@H](CN(C(=O)Nc3ccc(OC)cc3)C1)C2 | 28µM*
SMILES | KDM5B inhibitor
CN1CCN(C(=O)Cc2c[nH]c3ncc(-c4ccc(F)c(Cl)c4)cc23)CC1 | 40µM*
C#C[C@H]1CN2CC[C@H]1C[C@@H]2CNC(=O)c1ccc(F)c(Cl)c1 | i
Cc1ccc(NC(=O)CN2C(=O)CN=C(c3ccc(F)cc3)c3c2sc(C)c3C)cc1 | i
CN1CCN(C(=O)Cc2c[nH]c3ncc(-c4cccc(Cl)c4)cc23)CC1 | 35µM*
Cc1nc(-c2ccccc2Br)cc([C@H]2CN3CC[C@H]2C[C@@H]3CNC(=O)CSCC(=O)O)n1 | 25µM*
CC1=NOC2(CCCN(CC3CCCCC3)C2)C1 (configuration not stated) | i
O=C1Nc2ccccc2C12CCN(CC1CCCCC1)CC2 | i
Cc1nc(-c2ccc(N(C)C)cc2)cc([C@H]2CN3CC[C@H]2C[C@@H]3CNC(=O)NC(C)C)n1 | 11µM*
CC(=O)OC1CCC2(/C=N/O)[C@H]3CCC4(C)C(C5=CC(=O)OC5)CCC4(O)[C@@H]3CCC2(O)C1 (some centres not stated) | i
COc1cc2c(cc1Oc1cccc(N(C)C)c1)NC(=O)C21CCN(Cc2ccccc2)CC1 | i
CNc1ccc(OC2CCNCC2)nc1 | 28µM*
Cc1nc(-c2ccccc2Br)cc([C@H]2CN3CC[C@H]2C[C@@H]3CNC(=O)c2ccco2)n1 | i
O=C(c1ccc(C(F)(F)F)cc1)N1CCN(Cc2ccccc2)CC1 | i
COc1cc2c(cc1OCc1ccccc1)NC(=O)C21CCN(CC2CC2)CC1 | i
CCCCc1cn(C[C@H]2CC3CCN2C[C@@H]3C(=O)NCc2ccc3c(c2)OCO3)nn1 (some centres not stated) | i
N#Cc1ccc(NC(=O)CCC2CCCC2)cc1Cl | i
CCCNC(=O)OC[C@H]1C[C@@H]2CCN1C[C@@H]2c1cc(-c2ccccc2OC)nn1C | i
O=C1NCCCCCCN[C@H]2CCCC[C@@H]12 | i
COc1ccccc1NC(=O)N1C[C@@H]2C[C@H](C1)c1c(C3CCCCC3)ccc(=O)n1C2 | i
COc1cc2c(cc1OC1CCCC1)NC(=O)C21CCN(c2ncccn2)CC1 | i
COc1ccc(C(=O)N2C[C@@H]3C[C@H](C2)c2c(NC(=O)c4ccco4)ccc(=O)n2C3)cc1 | i
COc1cc2c(cc1OC1CCCC1)NC(=O)C21CCN(C(=O)Cc2ccccc2)CC1 | i
CSc1cccc(NC(=O)NC[C@H]2C[C@@H]3CCN2C[C@@H]3CN(C)Cc2ccccc2)c1 | i
O=C(Cc1c[nH]c2ccccc12)N1CCN(C(c2ccccc2)c2ccccc2)CC1 | i
CCCS(=O)(=O)Nc1ccc(=O)n2c1[C@@H]1C[C@@H](CN(S(=O)(=O)c3ccc(OC)cc3)C1)C2 | 22µM*
SMILES | KDM5B inhibitor
COc1ccccc1NC(=O)Nc1ccc2n(c1=O)C[C@H]1C[C@@H]2CN(C2CCOCC2)C1 | 16µM*
CN1CCN(C(=O)Cc2cccn2-c2ccc(F)cc2)CC1 | i
COc1cc2c(cc1OCC1CC1)NC(=O)C21CCN(C(=O)c2cccnc2)CC1 | i
O=C(O)COCC(=O)N1C[C@@H]2C[C@H](C1)c1ccc(-c3cccc(C(F)(F)F)c3)c(=O)n1C2 | 32µM*
Cc1ncc2c(c1CNCC1(O)CNCCOC1)CCNC2 (configuration not stated) | 28µM*
COc1cc2c(cc1OC1CCCC1)NC(=O)C21CCN(Cc2nccn2C)CC1 | i
COc1cc2c(cc1OC1CCCC1)NC(=O)C21CCN(Cc2ccccc2)CC1 | i
O=C(Nc1ccc2n(c1=O)C[C@H]1C[C@@H]2CN(C(=O)c2ccccn2)C1)C1CCCCC1 | i
Cc1cncc(N2CC3CCC(C2)N3CC(F)(F)F)c1 | i
Cc1cc(CN2CCCC3(C2)NC(=O)c2ccccc2O3)no1 (configuration not stated) | i
Cn1cc(C(=O)Cn2cnc3ccccc32)c2ccccc21 | i
CC[C@H]1CN2CC[C@H]1C[C@@H]2COC(=O)Nc1cccc2ccccc12 | 32µM*
COCC(=O)NC[C@H]1C[C@@H]2CCN1C[C@@H]2c1cc(-c2ccccc2Br)nc(C)n1 | i
C#C[C@H]1CN2CC[C@H]1C[C@@H]2CNC(=O)c1ccc2c(c1)OCO2 | i
Cc1nc(N2CC3CC(C2)c2cccc(=O)n2C3)c2c(C)nn(C)c2n1 (configuration not stated) | i
CCNC(=O)NC[C@H]1C[C@@H]2CCN1C[C@@H]2c1cc(-c2ccc3ccccc3c2)nn1C | i
COc1ccc(CC(=O)N2CCC3(CC2)c2nccn2-c2ccccc2CN3C)cc1 | i
Cc1nc(-c2ccc(C(F)(F)F)cc2)cc([C@H]2CN3CC[C@H]2C[C@@H]3CNC(=O)C(C)(C)C)n1 | i
c1cc(CC2CN3CCCC3CN2)cs1 (configuration not stated) | i
CC(C)N1CC2CCC(C1)N2Cc1ccc(-c2cncnc2)cc1 | i
O=C1Nc2ccccc2CC12CN(Cc1ccccn1)C2 | i

High-throughput results from PubChem BioAssay.
